Screens from PubChem BioAssay.
Sampled rows, rich in hits. Any-hit rate of the full collection: about 4%.
Mtb bLac sens – beta-lactam sensitization of Mtb H37Rv | M. tuberculosis H37Rv growth with meropenem, percent inhibition | inhibition, % at 25 µM | 330,000 tested, 0.27% active | AID 434955; call rule not given here;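 further: growth measured after seven days incubation then overnight dye step; 0% = bacteria only wells and 100% = bacteria with antibiotic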
Mtb UGM inh – blocks M. tuberculosis UGM enzyme | 320,000 tested, 0.06% active | inhibition, % at 10 µM | P9WIQ1 | purified UGM, fluorescence polarization probe displacement; in the data active means inhibition above about 10%, passing the limit was not always enough
Mtb FBA inh – inhibitors of M. tuberculosis fructose-bisphosphate aldolase; purified M. tuberculosis FBA, fluorescence read-out; inhibition, % at 1 µM; P9WQA3; 360,000 tested, 2.3% active; in the data active means inhibition above about 27%;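 further: 0% = vehicle and 100% = reference inhibitor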
Rv3671c inh – inhibits the M. tuberculosis serine protease Rv3671c. inhibition, % at 5.96 µM. P9WHR9. AID 2606. 320,000 tested, 0.048% active; in the data active means inhibition above about 38%;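 further: extracellular domain of Rv3671c used as enzyme; 0% = enzyme with DMSO and 100% = no enzyme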
Target sequence (P9WHR9 whole entry, looked up, the tested form may be a part): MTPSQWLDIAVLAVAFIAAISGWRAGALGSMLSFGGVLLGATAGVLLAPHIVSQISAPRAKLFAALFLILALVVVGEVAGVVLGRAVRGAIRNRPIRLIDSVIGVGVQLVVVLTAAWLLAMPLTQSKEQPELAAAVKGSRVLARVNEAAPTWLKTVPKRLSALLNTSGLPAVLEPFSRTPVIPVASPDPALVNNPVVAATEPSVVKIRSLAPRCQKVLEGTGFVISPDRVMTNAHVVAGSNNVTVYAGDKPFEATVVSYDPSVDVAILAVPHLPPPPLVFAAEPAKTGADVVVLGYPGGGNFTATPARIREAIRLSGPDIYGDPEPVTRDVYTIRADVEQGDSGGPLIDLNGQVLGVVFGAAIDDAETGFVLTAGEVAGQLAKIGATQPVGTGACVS
RecA splice inh – Mtb RecA intein splicing inhibition; P9WHJ3; cell-free RecA intein splicing, fluorescence; inhibition, % (no concentration beside the values); 290,000 tested, 0.75% active; in the data active means inhibition above about 30%;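 further: 0% = vehicle wells and 100% = reference inhibitor control wells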
GDH-TPI counter – inhibits GDH-TPI coupling enzymes, artifact for Mtb FBA screen | GDH-TPI coupled enzyme counterscreen, NADH absorbance | inhibition, % at 4.8 µM | 360,000 tested, 1.2% active | AID 588335; in the data active means inhibition above about 30%;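 further: 0% = DMSO wells and 100% = wells lacking the enzyme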
Starred values were filed as active, the others as inactive; i = inactive; ? = inconclusive; nt = no result given; + = active, no number.

SMILES	Mtb bLac sens	Mtb UGM inh	Mtb FBA inh	Rv3671c inh	RecA splice inh	GDH-TPI counter
COc1cccc(C(=O)C2CCCN(Cc3ccccn3)C2)c1 (stereo unspecified)	nt	1.1	-0.6	-10.2	4.7	11.2
Clc1ccc(OCCCCCN2CCOCC2)cc1	-3.3	-1.6	5.5	5.9	3.5	0.0
O=C(NC(CO)(CO)CO)c1coc(=O)c(Br)c1	-0.7	-0.6	5.2	-5.0	0.5	44.4*
Cc1ccc2nc(-c3ccc(NC(=O)COCC(=O)O)cc3)sc2c1	-8.2	3.0	136.4*	-3.1	3.0	24.5
CC(C)(C)c1ccc(OCC(=O)NCc2ccco2)cc1	-3.1	0.4	1.0	-4.8	nt	10.1
Cc1cccc(NC(=O)c2cc(S(=O)(=O)N(C)c3ccc(F)cc3)ccc2Cl)n1	-6.3	-1.8	-1.3	-1.2	6.7	-0.3
Cc1ccc(S(=O)(=O)Nc2cc3c(cc2N2CCOCC2)n(C)c(=O)c(=O)n3C)cc1	?	-0.2	2.7	1.7	2.8	31.7*
CCCc1cc(=O)oc2c3c(cc(OCC(=O)N4CCC[C@H]4C(=O)O)c12)OC(C)(C)CC3	-7.7	-2.1	+	-10.6	-1.8	25.5
N#Cc1cc2c(=O)n3ccccc3nc2n(CCCN2CCOCC2)c1=O	-5.7	5.2	+	9.4	-443.9	13.8
O=Cc1[nH]c2ccccc2c1N(C(=O)CCl)c1ccc([N+](=O)[O-])cc1	-1.8	0.7	-4.4	10.3	1.1	4.6
COCCn1c(-c2ccccc2)nc(=S)c2c1CC(C)(C)OC2	23.4	0.2	-3.1	-6.1	-4.0	36.9*
CSc1ccc(/C=N/NC(=O)c2ccc(C)c(C)c2)cc1	29.1	-0.4	0.7	-4.8	-0.4	24.1
Cc1ccc(S(=O)(=O)N(C)C)cc1NC(=O)COC(=O)C1=COCCO1	-0.9	1.9	3.5	1.9	nt	-2.1
O=C(N/N=C/c1cc([N+](=O)[O-])ccc1O)c1c[nH]c2ccccc12	14.4	1.5	-4.8	9.3	-2.8	39.2*
COc1cc2ccccc2cc1C(=O)Nc1ccccc1N1CCCC1	88.6	0.2	+	-14.9	11.6	3.1
COc1ccc(S(=O)(=O)NC(C)C(=O)N2CCCC2)cc1C (stereo unspecified)	-9.8	0.2	-3.4	nt	2.1	-5.1
CC(C)c1ccc(NC2CCCN(C(=O)c3cnsn3)C2)cc1 (stereo unspecified)	-6.0	-1.8	-0.8	0.0	-3.8	-4.9
Cc1cccc(-n2c(O)c(C=NC3CCS(=O)(=O)C3)c3ccccc3c2=O)c1 (stereo unspecified)	4.6	0.0	-1.2	15.7	-1.1	19.0
Nc1ncnc2c1ncn2[C@@H]1O[C@H](CNC(=O)[C@@H](N)CO)[C@@H](O)[C@H]1O	nt	nt	-0.3	nt	nt	-4.7
O=[N+]([O-])c1cccc(-c2ccc(C(=S)N3CCOCC3)o2)c1	6.1	-1.1	-4.9	-4.2	-4.6	40.9*
COc1ccc(OCc2ccc(/C=N\NC(=O)c3sccc3C)o2)cc1	4.8	-0.6	3.1	nt	-2.1	18.9
O=C(N/N=C/c1cccc(F)c1)c1c(O)c2ccccc2[nH]c1=O	6.7	-1.7	-1.8	4.3	-2.4	1.8
O=[N+]([O-])c1cc(Cl)cc(/C=N/Nc2nc3ccccc3s2)c1O	100.2	0.3	-0.7	8.0	-0.7	1.9
Cc1cc(C(=O)NN=Cc2ccc(-c3ccc(F)cc3)o2)c(C)o1	3.4	-0.4	4.6	9.7	nt	53.3*
O=C1CCCC2=C1C(c1ccncc1)n1c(nc3ccccc31)N2 (stereo unspecified)	3.5	-2.4	+	-3.0	-1.8	14.4
SMILES	Mtb bLac sens	Mtb UGM inh	Mtb FBA inh	Rv3671c inh	RecA splice inh	GDH-TPI counter
CCOc1cc(/C=N/Nc2nc(N3CCCC3)nc(N3CCCC3)n2)ccc1O	-2.4	0.8	0.8	8.6	-0.7	35.8*
Oc1[nH]c2ccc(Br)cc2c1N=NC(=S)NCC1CCCO1 (stereo unspecified)	49.6	0.2	-7.6	-0.1	19.1	36.2*
Cc1oc2c(CN3CCCC3)c(O)ccc2c(=O)c1-c1ccc(Cl)cc1	5.3	1.4	86.3*	-3.5	-0.7	26.1
COc1ccc(CN2CN(S(=O)(=O)c3cccs3)c3nc4ccccc4nc32)cc1	-0.8	0.9	8.2	-4.0	-1.3	16.5
CCOC(=O)C1=C(C)OC(N)=C(C#N)C1c1ccc(C)o1 (stereo unspecified)	7.3	-3.1	-3.1	-6.0	-4.6	15.1
COc1ccc(-c2cc(=O)c3cc(OC)ccc3o2)cc1	-5.4	0.9	25.9	0.0	0.8	4.9
Cn1cc(/C=C(\NC(=O)c2ccccc2)C(=O)NCCCn2ccnc2)c2ccccc21	nt	nt	-2.4	nt	nt	44.2*
COc1ccc(-c2[nH]c(-c3ccc4c(c3)OCO4)nc2-c2ccccc2)cc1	40.5	1.4	80.3*	17.0	12.5	9.4
COc1ccc2c(c1)c(C(=O)N/N=C/c1ccc(O)c(O)c1)c(C)n2C	2.4	-1.3	-5.2	5.4	-5.7	43.7*
O=Cc1cccc(Oc2ncccn2)c1	6.2	0.0	-2.6	-5.3	-3.2	-1.2
COC(=O)/C(=C\c1c[nH]c2ccccc12)NC(C)=O	5.6	-2.7	0.9	7.2	0.3	39.2*
Nc1c(C(=O)NCCN2CCOCC2)c2nc3ccccc3nc2n1-c1ccc2c(c1)OCO2	1.2	1.3	3.8	2.6	2.1	21.7
O=C(COC(=O)Cc1ccc(Cl)cc1)NCc1cccs1	6.8	-0.5	-0.3	5.8	nt	-1.3
CC(=O)O[C@@H]1C[C@H]2C(C)(C)C(=O)C=C[C@]2(C)[C@H]2CC[C@@]3(C)[C@H](c4ccoc4)OC(=O)[C@H]4O[C@]43[C@@]21C	80.3	-2.4	2.9	-9.7	42.3*	2.6
O=C(/C=C/c1ccco1)Nc1ccccn1	-5.0	0.0	-0.5	-3.5	-3.3	72.8*
COc1ccc(C(=O)/C=C/c2ccc(O)cc2)c2c1CC(O)C(C)(C)O2 (stereo unspecified)	0.9	nt	-0.7	-2.8	nt	33.3*
C=CCN=C1SCC(=O)N1S(=O)(=O)c1ccc(C)cc1	-8.0	1.3	-0.2	-8.5	1.0	3.2
COc1ccccc1CNC(=O)C(CCSC)NC(=O)c1cccc(S(=O)(=O)N2CCOCC2)c1 (stereo unspecified)	-0.7	2.3	-0.1	-0.2	nt	0.0
O=C(N/N=C/c1ccc(O)cc1)c1ccc(COc2cc(Cl)ccc2Cl)o1	22.8	-1.9	1.0	-41.2	6.9	34.8*
